# In PubChem BioAssay (Tox21):
# Results filed as inconclusive are left out. Calls of active or inactive are those of the source. Calls come from the whole dose curve; as a rule, active = well fitted curve in the direction sought with a large enough effect in the repeat runs; inconclusive = weak or mixed curves; inactive = no such curve, though single readings can be large; an effect the other way counts as inactive or inconclusive.
# Biological target: Nuclear receptor subfamily 1 group I member 2 (Homo sapiens) (UniProt O75469)
# Sequence (O75469 whole entry, looked up): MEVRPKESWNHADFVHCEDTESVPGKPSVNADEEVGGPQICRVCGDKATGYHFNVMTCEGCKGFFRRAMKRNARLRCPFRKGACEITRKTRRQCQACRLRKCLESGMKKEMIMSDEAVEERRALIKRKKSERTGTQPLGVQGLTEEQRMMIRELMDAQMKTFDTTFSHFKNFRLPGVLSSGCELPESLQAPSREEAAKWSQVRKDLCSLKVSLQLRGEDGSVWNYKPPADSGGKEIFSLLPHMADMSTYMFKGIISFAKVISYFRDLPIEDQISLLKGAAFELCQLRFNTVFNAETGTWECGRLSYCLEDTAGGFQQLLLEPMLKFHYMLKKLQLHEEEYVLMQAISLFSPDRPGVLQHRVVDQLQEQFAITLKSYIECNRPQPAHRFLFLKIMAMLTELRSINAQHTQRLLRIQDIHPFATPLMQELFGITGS
# Experiment: Human pregnane X receptor (PXR) small molecule agonists, qHTS assay (AID 1346982); note: nearly all actives have a fitted effect of over 35% in size; note: potency is the fitted concentration of half-maximal effect
# Settings: PXR-Luc HepG2, CYP3A4 luciferase reporter, 24 h; series mostly up to 92.4 µM
# Procedure, shortened: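 PXR-Luc HepG2 reporter cells (CYP3A4-driven luciferase) in 5% charcoal-stripped FBS medium, plated 5 h before compound addition, then treated 24 h at 37C. Luciferase read by ONE-Glo luminescence after 30 min at room temperature.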
# % is set by controls: 0 for no effect and ±100 for the full control effect.
row,SMILES,Potency
1,CN1C(C(=O)Nc2ccccn2)=C(O)c2sccc2S1(=O)=O,inactive
2,CN1C(=O)N(c2ccccc2Br)Cc2cnc(Nc3ccc4c(c3)OCC(CO)O4)nc21 (stereo not given),0.0154 µM (active)
3,O=C1c2ccccc2C(=O)N1CCc1noc(-c2ccc(CN3CCCCCC3)s2)n1,14.1 µM (active)
4,CCCCCCCCN,27 µM (active)
5,O=C1NCCN1CCO,inactive
6,CC1CC(C)C(=O)C1=O (stereo not given),inactive
7,CCC(C)COC(=O)CC(C)C (stereo not given),inactive
8,CC1=Nc2ccc3ccccc3c2C1(C)C,30.6 µM (active)
9,O=Cc1c2ccccc2c(Cl)c2ccccc12,inactive
10,C=Cc1ccc(S(=O)(=O)O)cc1,38.6 µM (active)
11,O=C(/C=C/c1ccccc1)OCCc1ccccc1,inactive
12,C=C(C)C(=O)OCCOCCOC(=O)C(=C)C,inactive
13,Oc1cccc(O)c1O,60.6 µM (active)
14,O=c1cc(-c2ccccc2)oc2ccc3ccccc3c12,2.43 µM (active)
15,Cc1cccc(O)c1N,inactive
16,CCCCCCCCOc1ccc(C(=O)O)cc1,60.4 µM (active)
17,O=C1c2ccccc2C(=O)C1c1nc2ccccc2c(Br)c1O,61.1 µM (active)
18,CCOC(=O)c1ccccc1C(=C1C=C(Br)C(=O)C(Br)=C1)c1cc(Br)c(O)c(Br)c1,51.3 µM (active)
19,COC(=O)CCS,inactive
20,O=C1c2ccccc2C(=O)C1(O)O,61.4 µM (active)
21,CN1CCCN=C1COC(=O)C(O)(c1ccccc1)C1CCCCC1 (stereo not given),inactive
22,CCCCCCCC/C=C\CCCCCCCCO,30.6 µM (active)

# Biological target: Nuclear receptor subfamily 1 group I member 2 (Rattus norvegicus) (UniProt Q9R1A7)
# Sequence (Q9R1A7 whole entry, looked up): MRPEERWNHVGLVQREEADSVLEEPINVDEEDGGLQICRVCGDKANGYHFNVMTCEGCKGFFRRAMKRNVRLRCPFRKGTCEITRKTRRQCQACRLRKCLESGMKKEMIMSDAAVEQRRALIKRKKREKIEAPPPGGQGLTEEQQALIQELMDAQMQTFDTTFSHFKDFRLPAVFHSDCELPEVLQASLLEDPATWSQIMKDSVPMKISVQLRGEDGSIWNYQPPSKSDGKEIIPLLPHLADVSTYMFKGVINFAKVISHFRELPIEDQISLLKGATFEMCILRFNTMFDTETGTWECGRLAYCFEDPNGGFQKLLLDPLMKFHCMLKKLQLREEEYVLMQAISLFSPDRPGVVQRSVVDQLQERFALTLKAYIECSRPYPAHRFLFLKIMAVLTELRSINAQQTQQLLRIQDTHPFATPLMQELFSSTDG
# Experiment: Rat pregnane X receptor (rPXR) activation by small molecules, qHTS assay (AID 1346983); note: nearly all actives have a fitted effect of over 20% in size
# Settings: rPXR luciferase reporter cells, One-Glo luminescence, 24 h; max activation: hits give high values
# Procedure, shortened: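 Cell-based rPXR luciferase reporter assay, 2,000 cells per well, rested 5hr at 37 C before compound addition in DMSO, then 24 hr at 37 C. One-Glo reagent was added and luminescence read after 30 min at room temperature.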
row,SMILES,max activation
1,CN1C(C(=O)Nc2ccccn2)=C(O)c2sccc2S1(=O)=O,-1.49% (inactive)
2,CC[N+](CC)(CCNC(=O)C(=O)NCC[N+](CC)(CC)Cc1ccccc1Cl)Cc1ccccc1Cl,-3.21% (inactive)
3,C=Cc1ccc(S(=O)(=O)O)cc1,-2.52% (inactive)
4,Oc1cccc(O)c1O,-5.99% (inactive)
5,CCCCN1CCCC1C(=O)Nc1c(C)cc(C)cc1C (stereo not given),14.6% (inactive)
6,CCOC(=O)OC(C)OC(=O)[C@@H]1N2C(=O)[C@@H](NC(=O)[C@H](N)c3ccccc3)[C@H]2SC1(C)C (stereo not given in full),0.482% (inactive)
7,CN1CCCN=C1COC(=O)C(O)(c1ccccc1)C1CCCCC1 (stereo not given),-0.811% (inactive)

# Biological target: Nuclear receptor subfamily 1 group I member 2 (Homo sapiens) (UniProt O75469)
# Experiment: Human pregnane X receptor (PXR) activation by small molecules, qHTS assay (AID 1346985); note: nearly all actives have a fitted effect of over 40% in size; note: potency is the fitted concentration of half-maximal effect
# Settings: DPX-2 HepG2 CYP3A4-luciferase, 24 h; series mostly up to 38.3 µM
# Procedure, shortened: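 DPX-2 cells (HepG2 co-transfected with a PXR response element and a CYP3A4-promoter luciferase construct) were seeded at 2,000 per well, rested 5 hr at 37C, then exposed to DMSO-dissolved compounds for 24 hr. Activation was read as luciferase luminescence.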
row,SMILES,Potency
1,CN1C(C(=O)Nc2ccccn2)=C(O)c2sccc2S1(=O)=O,inactive
2,CC[C@]1(O)C[C@H]2CN(CCc3c([nH]c4ccccc34)[C@@](C(=O)OC)(c3cc4c(cc3OC)N(C=O)[C@H]3[C@@](O)(C(=O)OC)[C@H](OC(C)=O)[C@]5(CC)C=CCN6CC[C@]43[C@@H]65)C2)C1,8.91 µM (active)
3,CC[N+](CC)(CCNC(=O)C(=O)NCC[N+](CC)(CC)Cc1ccccc1Cl)Cc1ccccc1Cl,inactive
4,C=Cc1ccc(S(=O)(=O)O)cc1,inactive
5,Oc1cccc(O)c1O,inactive
6,CN1CCCN=C1COC(=O)C(O)(c1ccccc1)C1CCCCC1 (stereo not given),inactive
